An excerpt weighted towards active compounds, which were near 6.6% of everything screened.
BoNT F protease: BoNT F light chain protease inhibition. Multiplex microsphere protease cleavage assay, flow cytometry. inhibition, % at 10 µM. actives 0.22% (n = 360,000). AID 588497; in the data active = inhibition above about 35%, passing the limit was not always enough; inconclusive = no clear call, values can overlap the other calls; also: plate controls were buffer without enzyme for full effect and enzyme alone for no effect
BoNT-A LC inh2: blocks Botulinum neurotoxin A light chain protease. multiplex microsphere protease substrate cleavage, flow cytometry. inhibition, % at 10 µM. actives 0.17% (n = 360,000). AID 588499; also: plate controls were buffer without enzyme for full effect and enzyme alone for no effect
GDH-TPI counter-1: GDH-TPI coupled enzyme inhibition counter-screen | AID 588335 | actives 1.2% (n = 360,000) | GDH-TPI coupled enzyme counterscreen, NADH absorbance | inhibition, % at 4.8 µM; in the data active = inhibition above about 30%;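 also: 0% = DMSO wells and 100% = wells lacking the enzyme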
Mtb FBA inh: inhibits M. tuberculosis FBA enzyme; P9WQA3; purified M. tuberculosis FBA, fluorescence read-out; inhibition, % at 1 µM; actives 2.3% (n = 360,000); in the data active = inhibition above about 27%;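 also: 0% = vehicle and 100% = reference inhibitor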
Target sequence (P9WQA3 whole entry, looked up): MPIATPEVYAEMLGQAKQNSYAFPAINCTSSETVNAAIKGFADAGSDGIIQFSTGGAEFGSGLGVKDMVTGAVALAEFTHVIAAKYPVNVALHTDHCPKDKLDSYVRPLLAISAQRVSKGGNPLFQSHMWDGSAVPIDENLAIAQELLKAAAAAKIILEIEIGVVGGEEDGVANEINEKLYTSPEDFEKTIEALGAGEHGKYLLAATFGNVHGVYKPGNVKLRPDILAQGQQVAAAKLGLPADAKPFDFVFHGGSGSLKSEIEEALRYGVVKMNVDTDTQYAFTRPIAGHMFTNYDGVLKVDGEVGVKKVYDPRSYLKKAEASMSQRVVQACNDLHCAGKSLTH
Bead autofluor: flagged as autofluorescent in microsphere protease counterscreen | actives 3.1% (n = 360,000) | compound autofluorescence counterscreen, microsphere flow cytometry; stronger effect = higher value | AID 624483 | fluorescence intensity (no concentration beside the values); in the data active = fluorescence intensity above about 16000; inconclusive = no clear call, values can overlap the other calls
Anthrax LF prot: blocks Bacillus anthracis lethal factor protease. P15917. multiplex microsphere protease cleavage assay, LF. inhibition, % at 10 µM. actives 0.12% (n = 360,000); also: plate controls were buffer without enzyme for full effect and enzyme alone for no effect
Mtb FBA inh conf: Mtb FBA inhibition, confirmed; purified M. tuberculosis FBA, fluorescence read-out; AID 651616; actives 78% (n = 5,600); shares compounds with Mtb FBA inh; inhibition, % at 1 µM; in the data active = inhibition above about 27%;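 also: 0% = vehicle wells and 100% = reference inhibitor wells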
GDH-TPI counter-2: inhibits GDH-TPI coupling enzymes, flagging Mtb FBA hits | inhibition, % at 1 µM | GDH-TPI coupled enzyme counterscreen, fluorescence | shares compounds with Mtb FBA inh | actives 81% (n = 5,600); in the data active = inhibition above about 10%
The depositor's hits bear a star; ? = inconclusive; . = no result given; + = active, no number. Rule as the data show it, unless noted: active = inhibition above about 30%; inconclusive = no clear call, values can overlap the other calls; inactive = below that.

SMILES | BoNT F protease | BoNT-A LC inh2 | GDH-TPI counter-1 | Mtb FBA inh | Bead autofluor | Anthrax LF prot | Mtb FBA inh conf | GDH-TPI counter-2
CCOc1ccc(CNC(=O)c2ccc3c(c2)N(CC)CCS3)cc1 | -10 | 0 | 6 | 71* | 5252 | -8 | 122* | 88*
COc1ccc(C(=O)OCC(=O)NC2CCCCCC2)c(OC)c1 | . | . | 7 | 2 | . | . | . | .
CC1CCc2nc(/C(C#N)=C/c3ccncc3)sc2C1 (centres undefined) | -2 | 0 | 9 | 28* | 2564 | 1 | 9 | -4
O=C(O)c1ccc2c(c1)C(=O)N(N1C(=O)c3ccccc3C1=O)C2=O | 3 | 1 | 5 | 2 | 10863 | 1 | . | .
Cn1cnnc1Sc1ccc(/C=C(\CCC(=O)O)c2nc3ccccc3s2)cc1[N+](=O)[O-] | 0 | 0 | 10 | -1 | 3790 | -6 | . | .
Cc1ccc(S(=O)(=O)C2(C(=O)N3CCN(C4CCCCC4)CC3)CC2)cc1 | 12 | 1 | 3 | 4 | 9273 | -2 | . | .
COc1ncccc1-c1nnn(-c2ccc(Cl)nc2)n1 | -5 | 1 | 17 | 27* | 4056 | 7 | + | +
Cc1ccccc1C=Nc1ccccc1C(N)=O | -3 | 0 | 8 | 50* | 1923 | -1 | 71* | 57*
CNC(=O)c1cc2cc(OC)ccc2oc1=O | 6 | 4 | -1 | 59* | 21752* | 0 | 14 | -4
Cc1ccc(NC(=O)c2ccc([N+](=O)[O-])s2)cc1S(=O)(=O)N1CCOCC1 | . | . | 4 | -1 | . | . | . | .
Nc1nc2nc(-c3ccc(OCc4ccccc4)cc3)cc(C(F)(F)F)n2n1 | 2 | 1 | 13 | 36* | 4201 | -11 | + | +
COc1ccc2cc(OC)c(C(=O)N3CCOCC3)cc2c1 | 2 | 0 | -8 | 36* | 2229 | 3 | -2 | -4
COc1ccc(F)c(CN2CCC(n3nccc3NC(=O)C3CCOC3)CC2)c1 (centres undefined) | -4 | 0 | 2 | 0 | 6275 | 1 | . | .
COc1cc(NC(=O)CCC(=O)Nc2ccc3nc(N4CCOCC4)cc(C)c3c2)cc(OC)c1OC | -13 | -4 | 24 | 106* | 2769 | -17 | 40* | 30*
Cc1onc(-c2ccccc2)c1-c1nnc(CN2CCN(S(=O)(=O)c3ccccc3)CC2)o1 | -5 | -1 | 2 | 3 | 3212 | -14 | . | .
O=C(NC(=S)Nc1nc2ccccc2s1)c1cccs1 | -7 | 0 | 24 | 1 | 2567 | 0 | . | .
O=S(=O)(NCC1CCCO1)c1ccc(S(=O)(=O)N2CCCC2)cc1 (centres undefined) | -3 | 0 | 13 | 3 | 12172 | -3 | . | .
CC(=O)Nc1cc(-c2cccc(C(=O)NCCN(C)C)c2)cn2c(-c3ccc(S(C)(=O)=O)cc3)cnc12 | -3 | 0 | 11 | 61* | 3321 | 1 | + | +
COc1ccc2oc(C(=O)OCC(=O)NC(=O)NC(C)C)c(C)c2c1 | 8 | -1 | 11 | 35* | 10713 | 2 | 45* | 35*
COc1ccc(-c2ccc(-c3noc(C(C)C)n3)c(OC)n2)cc1 | . | . | 25 | 108* | . | . | 135* | 107*
Cc1cccc2cc(C#N)c(NCCNC(=O)COc3ccccc3)nc12 | -5 | 1 | 2 | 40* | 3671 | -8 | 102* | 89*
CCOC(=O)NN1C(=O)c2ccccc2NC12CCCC2 | 2 | 0 | 5 | 59* | 3919 | 7 | 163* | 139*
Oc1cccc(Nc2c3ccccc3nc3ccccc23)c1 | ? | -3 | 3 | 65* | 4153 | -7 | 21 | 18*
CCC(C)Sc1cccc(-c2nc3cc(C)ccn3c2NCc2ccccc2)c1 (centres undefined) | -10 | -1 | 12 | 33* | 3587 | -3 | 49* | 36*
COc1ccc(NC(=O)c2cc(-c3ccccc3)on2)cc1OC | -13 | 0 | -3 | 0 | 4093 | -9 | . | .
SMILES | BoNT F protease | BoNT-A LC inh2 | GDH-TPI counter-1 | Mtb FBA inh | Bead autofluor | Anthrax LF prot | Mtb FBA inh conf | GDH-TPI counter-2
N#CCC(=O)N1CCN(C=O)CC1 | -7 | 0 | 8 | -2 | 3274 | 2 | . | .
CCn1cc(C(=O)N(CCC(C)C)c2c(N)n(Cc3ccccc3)c(=O)[nH]c2=O)c(=O)c2ccc(C)nc21 | -3 | 1 | 13 | -1 | 3320 | 3 | . | .
COCC1CCN(Cc2cn(-c3ccccc3F)nc2-c2cc(C)sc2C)CC1 | -3 | 0 | -2 | -2 | 4240 | -3 | . | .
COc1cc(-c2nnc(-c3ccncc3)o2)ccc1OCc1ccccc1 | 4 | 0 | -6 | 3 | 9835 | -1 | . | .
Cc1ccc(C(C)NC(=O)c2cccs2)cc1C (centres undefined) | ? | -3 | 13 | 0 | 4401 | -3 | . | .
N#CCc1nc(-c2cc3ccccc3oc2=O)cs1 | -2 | 0 | 12 | 77* | 3515 | 2 | 197* | 155*
CCc1cc(=O)oc2c(C)c(OC(C)C(=O)NCC3CCC(C(=O)O)CC3)ccc12 (centres undefined) | 2 | 0 | 6 | 7 | 5369 | 1 | . | .
CCc1occc(=O)c1Oc1cc(NN2CCCCC2)c([N+](=O)[O-])cc1[N+](=O)[O-] | -7 | -1 | 17 | -2 | 4330 | -6 | . | .
CCC1CCCCN1S(=O)(=O)c1ccc(NC(=O)C2CCCO2)cc1 (centres undefined) | 2 | 1 | -4 | -1 | 5844 | -1 | . | .
COc1cccc(/C=N/NC(=O)c2cc3c(OC)cccc3[nH]2)c1OC | -2 | -1 | 25 | 2 | 2382 | 1 | . | .
CC(C)(C)S(=O)(=O)N1C[C@@H]2C(=CC[C@H]3C(=O)N(c4ccccc4)C(=O)[C@@H]23)[C@@H]1CCO | -6 | 0 | 1 | 0 | 3822 | -6 | . | .
CC(=O)Oc1ccc(C23c4ccccc4C2(OC(C)=O)c2cc(OC(C)=O)ccc23)cc1 (centres undefined) | -12 | 0 | 6 | 71* | 3657 | -2 | 98* | 85*
Nn1c(SCC(=O)Nc2ccccc2F)nnc1C1CCCCC1 | 0 | 0 | 8 | 2 | 4289 | -2 | . | .
CCC1(C)Cc2ccccc2-c2nc3n(c(=O)c21)CCS3 (centres undefined) | -3 | -1 | -3 | -2 | 2240 | -3 | . | .
CC1(C(=O)Nc2cccnc2)Cc2c(-c3ccc4c(c3)OCO4)ccnc2O1 (centres undefined) | -4 | 0 | 7 | 37* | 3716 | -1 | 43* | 30*
COc1ccc(NC(=O)NNC(=O)c2ccc3ccccc3c2O)c(OC)c1 | 4 | 0 | 4 | 40* | 5195 | -2 | 52* | 44*
CN(C)c1ncc(S(=O)(=O)c2ccccc2)c(N)n1 | -4 | 0 | 8 | 1 | 1961 | 0 | . | .
Nc1cc2nc[nH]c2cc1N | -69 | 0 | 11 | 32* | 1817 | -16 | 55* | 51*

Assay outcomes from PubChem BioAssay.
